Experimental data from PubChem BioAssay AID1159580 (chemical genetic matrix, 2015).
Where “and” joins values, the source holds several entries; their conditions need not be identical. Equal entries are not always repeated. Out of some 5,500 compounds screened, about 2,000 (36%) were called active. About 18% were inconclusive and are not listed. No stated cut-off is given here; in the data, active means normalized growth mostly below about 0.91 (no sharp cut-off); inconclusive means no clear call, values can overlap the other calls; inactive means mostly above about 0.92. Some of the results follow.

Assay: chemical genetic growth profiling, strain panel (AID 1159580);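 further: tested at 20 µM; growth read once vehicle control cultures reached saturation at 30 °C; 1 = growth at the plate median or of vehicle wells; lower values mean less growth of the strain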
Settings: S. cerevisiae deletion strains, growth OD

Measured: normalized growth

C=C1C2CC[C@@]3(C)[C@H](c4ccoc4)OC(=O)C[C@]13O[C@H]1CC(O)C(C)(C)C(CC(=O)OC)[C@@]21C (stereo not given in full)
inactive: locus YAL021C, strain ccr4, hits give low values 0.962 | locus YAL026C, strain drs2, hits give low values 0.934 | locus YAL030W, strain snc1, hits give low values 0.949 | locus YBL061C, strain skt5, hits give low values 0.984 | locus YBR009C, strain hhf1, hits give low values 0.972 | locus YBR021W, strain FUR4, hits give low values 0.991 | locus YBR023C, strain chs3, hits give low values 0.981 | locus YBR171W, strain sec66, hits give low values 0.98 | locus YBR229C, strain ROT2, hits give low values 0.995 | locus YBR231C, strain swc5, hits give low values 0.974 | locus YBR279W, strain paf1, hits give low values 0.978 | locus YCL011C, strain gbp2, hits give low values 0.984 | locus YCL016C, strain dcc1, hits give low values 0.983 | locus YCL029C, strain bik1, hits give low values 1.01 | locus YCL061C, strain MRC1, hits give low values 0.989 | locus YCL069W, strain vba3, hits give low values 0.979 | locus YCR088W, strain abp1, hits give low values 0.977 | locus YDL005C, strain med2, hits give low values 0.952 | locus YDL035C, strain GPR1, hits give low values 0.999 | locus YDL040C, strain nat1, hits give low values 0.982 | locus YDL074C, strain BRE1, hits give low values 0.999 | locus YDL101C, strain DUN1, hits give low values 0.999 | locus YDL185W, strain tfp1, hits give low values 1.02 | locus YDL192W, strain arf1, hits give low values 1.01 | locus YDR001C, strain nth1, hits give low values 0.962 | locus YDR069C, strain doa4, hits give low values 0.957 | locus YDR101C, strain arx1, hits give low values 1.01 | locus YDR137W, strain rgp1, hits give low values 0.938 | locus YDR150W, strain NUM1, hits give low values 0.98 | locus YDR159W, strain sac3, hits give low values 0.936 | locus YDR162C, strain NBP2, hits give low values 1.01 | locus YDR195W, strain ref2 0.937 | locus YDR297W, strain sur2, hits give low values 0.965 | locus YDR318W, strain mcm21, hits give low values 1.02 | locus YDR334W, strain swr1, hits give low values 0.966 | locus YDR335W, strain msn5, hits give low values 0.967 | locus YDR388W, hits give low values 1 | locus YDR392W, strain spt3, hits give low values 0.97 | locus YDR502C, strain sam2, hits give low values 1 | locus YEL003W, strain gim4, hits give low values 0.975 | locus YEL037C, strain rad23, hits give low values 0.976 | locus YEL061C, strain CIN8 (second series), hits give low values 0.966 | locus YEL061C, strain CIN8, hits give low values 1.05 | locus YER015W, strain faa2, hits give low values 0.985 | locus YER016W, strain bim1, hits give low values 0.967 | locus YER110C, hits give low values 1.02 | locus YER111C, strain swi4, hits give low values 0.988 | locus YER155C, strain BEM2 (second series), hits give low values 0.955 | locus YER155C, strain BEM2, hits give low values 1 | locus YER167W, strain BCK2, hits give low values 1 | locus YFR010W, strain ubp6, hits give low values 0.965 | locus YGL078C, strain dbp3, hits give low values 1.02 | locus YGL086W, strain mad1, hits give low values 1.02 | locus YGL167C, strain pmr1, hits give low values 0.963 | locus YGL173C, strain kem1, hits give low values 0.961 | locus YGL227W, strain vid30, hits give low values 0.986 | locus YGL240W, strain doc1, hits give low values 0.97 | locus YGL248W, strain PDE1, hits give low values 1.01 | locus YGL253W, strain hxk2, hits give low values 0.972 | locus YGR135W, strain pre9, hits give low values 1.01 | locus YGR252W, strain gcn5, hits give low values 1.02 | locus YHR013C, strain ard1, hits give low values 0.939 | locus YHR027C, strain rpn1, hits give low values 0.967 | locus YHR030C, strain SLT2, hits give low values 1.01 and 0.963 | locus YHR079C, strain IRE1 (second series), hits give low values 1.01 | locus YHR079C, strain IRE1, hits give low values 0.973 | locus YHR094C, strain hxt1, hits give low values 1.01 | locus YHR129C, strain ARP1, hits give low values 1 | locus YHR142W, strain chs7, hits give low values 0.986 | locus YHR200W, strain rpn10, hits give low values 0.993 | locus YIL066C, strain RNR3, hits give low values 0.997 | locus YIL073C, strain SPO22, hits give low values 1.06 | locus YIL125W, strain kgd1, hits give low values 1.01 | locus YIR030C, strain dcg1, hits give low values 1.01 | locus YJL092W, strain hpr5, hits give low values 0.975 | locus YJL095W, strain BCK1 (second series), hits give low values 0.956 | locus YJL095W, strain BCK1, hits give low values 1.01 and 0.974 | locus YJL115W, strain asf1, hits give low values 0.937 | locus YJL129C, strain trk1, hits give low values 0.963 | locus YJL134W, strain LCB3, hits give low values 1.01 | locus YJL154C, strain vps35, hits give low values 0.973 | locus YJL164C, strain tpk1, hits give low values 0.972 | locus YJL166W, strain qcr8, hits give low values 0.97 | locus YJL168C, strain set2, hits give low values 1.01 | locus YJL187C, strain SWE1 (second series), hits give low values 1
